The test system of assay [1] is Plasmodium falciparum Sir2 (PF13_0152, Sir2A). As to the kind of experiment: Plasmodium falciparum Sir2A binding compounds – biochemical, small-molecule microarray, 635 nm fluorescence, primary screen (AID 1098).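 Further: score merges spot fluorescence intensity with its signal-to-noise ratio.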 Conditions: fluorescence 635 nm, higher = more signal.
Assay [2] in a line: probe aDKK1 binding to arrayed compounds – biochemical, biotinylated probe, 635/667 nm fluorescence, primary screen (AID 1099).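 Further: score merges 667nm spot fluorescence with signal to noise across triplicate slides.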 Conditions: small-molecule microarray, higher = more signal.
Assay [3] can be described thus: probe aCHRDL2 binding to arrayed compounds – biochemical, biotinylated probe, 635/667 nm fluorescence, primary screen (AID 1100). Conditions: small-molecule microarray, higher = more signal.
Assay [4] can be described thus: change in splice reporter luminescence, either direction, cell-based, HEK293, spliceosome inhibition project, primary screen (AID 1101).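 Further: HEK293 cells carrying a splicing-competent luciferase reporter gene; test concentration not given here.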 The conditions noted are these: HEK293 splicing luciferase reporter, 24 h, higher = more signal, called active from +8 up or from −8 down. Background: A reporter such as luciferase makes a cellular process visible.
Assay [5] deals with Fibroblast growth factor 10 (Homo sapiens) (UniProt O15520). As to the kind of experiment: compounds binding fibroblast growth factor 10 – biochemical, small-molecule microarray, 635 nm fluorescence, primary screen (AID 1102). Conditions: FGF10 binding, fluorescence 635 nm, higher = more signal.
Assay [6] has as its system glycogen synthase kinase-3 (GSK3A per assay name; protocol says GSK3B). As to the kind of experiment: compounds binding glycogen synthase kinase-3 – biochemical, small-molecule microarray, 635 nm fluorescence, GSK3A, primary screen (AID 1103). Further: the record names both GSK3A and GSK3B. Conditions: fluorescence 635 nm, higher = more signal.
The target of assay [7] is Epidermal growth factor receptor (Homo sapiens) (UniProt P00533). Description: compounds binding epidermal growth factor receptor – biochemical, small-molecule microarray, 635 nm fluorescence, primary screen (AID 1104).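 Further: score merges 667 nm emission intensity with spot signal to noise over triplicate slides.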 Conditions: EGFR binding, higher = more signal.
Assay [8] has as its target Follistatin-related protein 3 (Homo sapiens) (UniProt O95633). As to the kind of experiment: compounds binding follistatin-related protein 3 – biochemical, small-molecule microarray, 635 nm fluorescence, primary screen (AID 1105).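 Further: score merges emission near 667 nm and signal to noise per printed spot across three slides.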 Conditions: FSTL3 binding, higher = more signal.
For assay [9], the target named is Dickkopf-related protein 1 (Homo sapiens) (UniProt O94907). Description: small molecules binding DKK1 protein – biochemical, small-molecule microarray, 635 nm fluorescence scan, primary screen (AID 1106).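 Further: score merges emission near 667 nm with signal to noise over three replicate slides.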 Conditions: higher = more signal.
The subject of assay [10] is Inhibin beta A chain (activin A). Description: small molecules binding activin A – biochemical, small-molecule microarray, 635 nm fluorescence scan, primary screen (AID 1107).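 Further: mouse activin A protein probed at 4.33 µg/mL on printed slides; score merges bound-protein fluorescence near 667 nm with spot signal-to-noise.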 Conditions: INHBA, higher = more signal.
For assay [11], the system named is Human papillomavirus type 1a protein E7 (residues 44-93). Description: small molecules binding HPV E7 44-93 – biochemical, small-molecule microarray, residues 44-93, 635 nm fluorescence, primary screen (AID 1108).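 Further: E7 fragment applied at 1 µg/mL in TBST for 1 h at 4 C; score combines spot fluorescence with its signal to noise ratio.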 The conditions noted are these: fluorescence 635 nm, higher = more signal.
A short description of assay [12]: hepatitis C replication reporter changes, two-sided – Huh7 cells, luciferase reporter, HCV replication inhibitor project, primary screen (AID 1109).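 Further: huh7 hepatoma cells harbouring a luciferase neomycin HCV replicon reporter; luciferase luminescence as measure of HCV replicon replication; test concentration not given here.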 The conditions noted are these: Huh7 HCV replicon luciferase reporter, 48 h; higher = more signal.
The target of assay [13] is Left-right determination factor 2 (Homo sapiens) (UniProt O00292). Description: small molecules binding LEFTY2 protein – biochemical, small-molecule microarray, 635 nm fluorescence scan, primary screen (AID 1110). The conditions noted are these: higher = more signal.
Assay [14] deals with Calmodulin-1 (Homo sapiens) (UniProt P0DP23). Description: small molecules binding calmodulin-1 with EGTA – biochemical, small-molecule microarray, Cy5-labelled CALM1, profiling panel (AID 1111).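 Further: labelled calmodulin applied in Tris saline Tween buffer holding calcium plus EGTA and DTT.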 The conditions noted are these: Cy5-CALM1 binding fluorescence, higher = more signal.
For assay [15] the target is unchanged. As to the kind of experiment: small molecules binding Ca-loaded calmodulin-1 – biochemical, small-molecule microarray, Cy5-labelled CALM1, plus calcium, artefact control for SMM control-protein annotation, profiling panel (AID 1112).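 Further: score merges spot fluorescence with signal to noise from triplicate slides.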 Conditions: Cy5-CALM1 binding fluorescence, higher = more signal.
The nature of assay [16]: probe aWnt5a binding to arrayed compounds – biochemical, biotinylated probe, 635/667 nm fluorescence, primary screen (AID 1113).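 Further: score merges 667 nm fluorescence intensity with signal-to-noise per printed feature.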 Conditions: small-molecule microarray, higher = more signal.
Assay [17] is described as follows: probe aShh binding to arrayed compounds – biochemical, biotinylated probe, 635/667 nm fluorescence, primary screen (AID 1114).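 Further: probe is biotin-labelled aShh protein from a stem cell growth factor screen; measures binding of labelled protein to compounds printed on the slide; score merges feature fluorescence at 667 nm with signal-to-noise.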 The conditions noted are these: small-molecule microarray, higher = more signal.
A short description of assay [18]: probe aNog binding to arrayed compounds – biochemical, biotinylated probe, 635/667 nm fluorescence, primary screen (AID 1115).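 Further: probe is biotinylated aNog protein used at 0.15 µg/mL for 1 h at 4 C; z-score combines 667 nm fluorescence of each spot with its signal to noise.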 The conditions noted are these: small-molecule microarray, higher = more signal.
The target in assay [19] is Torsin-1A-interacting protein 1 (Homo sapiens) (UniProt Q5JTV8). As to the kind of experiment: compound microarray binding of lysate hLAP1 – cell lysate, small-molecule microarray, COS7 lysate, 635/667 nm fluorescence, primary screen (AID 1116). Conditions: 635 nm fluorescence, higher = more signal.
Assay [20] addresses Alpha-bungarotoxin (Bungarus multicinctus) (UniProt P60615). As to the kind of experiment: compounds binding labelled alpha-BTX control protein – biochemical, small-molecule microarray, Alexa647 label, 635/667 nm fluorescence, artefact control for SMM control protein annotation, profiling panel (AID 1117). Conditions: alpha-BTX-A647 binding fluorescence, higher = more signal.

SMILES strings stand for the structures. Activity calls are given as the source filed them.

Composite z-score and z-score data for six compounds are collected here from PubChem BioAssay.

Dickkopf-related protein 1 (Homo sapiens), sequence (O94907 whole entry, looked up): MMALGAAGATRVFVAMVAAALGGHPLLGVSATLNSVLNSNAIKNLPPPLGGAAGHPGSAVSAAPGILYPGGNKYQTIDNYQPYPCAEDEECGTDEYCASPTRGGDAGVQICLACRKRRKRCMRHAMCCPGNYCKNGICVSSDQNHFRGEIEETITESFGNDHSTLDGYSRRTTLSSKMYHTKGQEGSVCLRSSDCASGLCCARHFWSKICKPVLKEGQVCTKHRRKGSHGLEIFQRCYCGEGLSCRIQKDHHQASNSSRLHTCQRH
Torsin-1A-interacting protein 1 (Homo sapiens), sequence (Q5JTV8 whole entry, looked up): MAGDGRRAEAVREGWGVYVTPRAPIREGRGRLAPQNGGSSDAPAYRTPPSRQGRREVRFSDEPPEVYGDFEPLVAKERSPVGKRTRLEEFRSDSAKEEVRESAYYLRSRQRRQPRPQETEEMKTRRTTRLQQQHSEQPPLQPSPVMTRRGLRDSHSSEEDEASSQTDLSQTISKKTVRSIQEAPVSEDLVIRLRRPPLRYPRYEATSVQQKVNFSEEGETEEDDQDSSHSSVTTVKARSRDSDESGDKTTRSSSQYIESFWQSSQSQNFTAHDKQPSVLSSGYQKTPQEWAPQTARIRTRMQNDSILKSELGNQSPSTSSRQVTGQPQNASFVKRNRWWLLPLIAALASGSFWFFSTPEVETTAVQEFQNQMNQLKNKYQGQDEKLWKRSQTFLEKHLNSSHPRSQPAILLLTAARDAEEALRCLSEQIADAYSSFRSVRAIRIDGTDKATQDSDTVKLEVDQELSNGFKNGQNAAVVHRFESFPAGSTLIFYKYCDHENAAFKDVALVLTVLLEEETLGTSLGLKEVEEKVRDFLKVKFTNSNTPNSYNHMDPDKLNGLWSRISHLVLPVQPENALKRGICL
Follistatin-related protein 3 (Homo sapiens), sequence (O95633 whole entry, looked up): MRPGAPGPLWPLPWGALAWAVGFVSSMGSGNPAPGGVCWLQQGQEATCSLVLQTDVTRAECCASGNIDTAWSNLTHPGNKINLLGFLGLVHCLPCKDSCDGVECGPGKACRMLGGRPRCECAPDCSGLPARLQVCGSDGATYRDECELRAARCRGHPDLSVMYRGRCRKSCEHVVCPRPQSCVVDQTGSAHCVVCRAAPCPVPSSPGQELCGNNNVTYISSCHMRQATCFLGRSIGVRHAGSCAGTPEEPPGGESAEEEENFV
Alpha-bungarotoxin (Bungarus multicinctus), sequence (P60615 whole entry, looked up): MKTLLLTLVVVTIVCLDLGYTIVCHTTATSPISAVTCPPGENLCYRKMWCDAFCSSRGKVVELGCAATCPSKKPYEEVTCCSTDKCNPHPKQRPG
Fibroblast growth factor 10 (Homo sapiens), sequence (O15520 whole entry, looked up): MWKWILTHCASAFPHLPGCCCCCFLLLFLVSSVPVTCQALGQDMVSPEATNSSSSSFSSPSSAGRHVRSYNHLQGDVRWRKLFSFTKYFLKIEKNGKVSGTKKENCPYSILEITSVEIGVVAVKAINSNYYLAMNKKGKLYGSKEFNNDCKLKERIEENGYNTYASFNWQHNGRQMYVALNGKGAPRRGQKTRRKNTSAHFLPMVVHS
Epidermal growth factor receptor (Homo sapiens), sequence (P00533 whole entry, looked up): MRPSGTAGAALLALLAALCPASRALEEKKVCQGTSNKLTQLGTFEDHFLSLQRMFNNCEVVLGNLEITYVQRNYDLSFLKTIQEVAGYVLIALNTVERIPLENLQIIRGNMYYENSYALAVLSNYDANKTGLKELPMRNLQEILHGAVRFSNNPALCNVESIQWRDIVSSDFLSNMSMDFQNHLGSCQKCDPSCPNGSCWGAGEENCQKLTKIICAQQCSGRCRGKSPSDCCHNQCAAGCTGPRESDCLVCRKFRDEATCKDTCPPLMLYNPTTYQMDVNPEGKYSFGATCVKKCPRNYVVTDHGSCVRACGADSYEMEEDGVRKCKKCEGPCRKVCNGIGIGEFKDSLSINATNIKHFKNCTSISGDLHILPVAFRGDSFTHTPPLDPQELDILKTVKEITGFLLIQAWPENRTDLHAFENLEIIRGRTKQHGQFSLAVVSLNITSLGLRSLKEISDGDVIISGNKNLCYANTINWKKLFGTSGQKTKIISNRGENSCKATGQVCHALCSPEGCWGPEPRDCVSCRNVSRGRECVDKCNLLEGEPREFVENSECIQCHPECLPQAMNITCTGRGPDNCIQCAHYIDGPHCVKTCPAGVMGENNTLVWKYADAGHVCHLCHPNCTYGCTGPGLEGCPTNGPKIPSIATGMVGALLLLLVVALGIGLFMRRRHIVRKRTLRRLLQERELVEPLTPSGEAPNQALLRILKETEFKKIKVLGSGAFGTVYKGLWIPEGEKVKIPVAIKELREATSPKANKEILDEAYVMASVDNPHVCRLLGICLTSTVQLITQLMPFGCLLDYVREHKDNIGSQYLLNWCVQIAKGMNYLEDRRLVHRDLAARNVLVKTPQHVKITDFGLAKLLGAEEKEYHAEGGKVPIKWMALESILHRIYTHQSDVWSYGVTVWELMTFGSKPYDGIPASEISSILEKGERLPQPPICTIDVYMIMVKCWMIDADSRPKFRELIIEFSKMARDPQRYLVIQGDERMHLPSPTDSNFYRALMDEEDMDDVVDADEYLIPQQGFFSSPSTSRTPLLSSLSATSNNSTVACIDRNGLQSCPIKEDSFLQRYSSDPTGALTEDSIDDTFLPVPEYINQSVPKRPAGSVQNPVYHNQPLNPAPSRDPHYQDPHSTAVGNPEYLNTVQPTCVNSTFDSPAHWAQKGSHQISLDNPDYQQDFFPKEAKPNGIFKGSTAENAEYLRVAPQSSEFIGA
Left-right determination factor 2 (Homo sapiens), sequence (O00292 whole entry, looked up): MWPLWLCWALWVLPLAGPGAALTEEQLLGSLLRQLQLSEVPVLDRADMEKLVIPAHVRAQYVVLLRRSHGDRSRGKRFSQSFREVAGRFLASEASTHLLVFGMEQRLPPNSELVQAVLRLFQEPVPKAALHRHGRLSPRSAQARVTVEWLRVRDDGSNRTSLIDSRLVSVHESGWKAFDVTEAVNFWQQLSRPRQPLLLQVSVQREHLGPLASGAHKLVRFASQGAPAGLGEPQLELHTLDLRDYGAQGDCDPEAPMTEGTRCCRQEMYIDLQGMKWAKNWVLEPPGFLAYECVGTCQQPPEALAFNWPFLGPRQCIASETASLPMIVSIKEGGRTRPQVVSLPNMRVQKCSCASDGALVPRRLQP

In the case of `Cc1ccc(S[C@]2(C(=O)NCCCN(C)C)CC(=O)N(C3CCCCC3)[C@@H]2c2ccc(CO)cc2)cc1`, the composite z-score in [1] was -0.0346; in assay [2], 0.348; in assay [3], 0.893; in assay [5], -0.89; in [6] it was -0.464; in assay [7], -0.674. Further, the composite z-score is -0.811 in assay [8]; -0.774 in assay [9]; 0.83 in assay [10]; -0.246 in [11]; -0.992 in assay [13]; -0.596 in assay [14]. Besides, the composite z-score was -0.677 in assay [15]; -0.129 in assay [16]; -0.0035 in assay [17]; -0.255 in assay [18]; -0.549 in assay [19]; -0.123 in [20]. Besides, the values for the z-score in assay [4] and in assay [12] were 0.104 (inactive) and -2.51, respectively.

As for `COCCOC(=O)N1C(=O)[C@@]2(c3cc(C#CC4=CCCCC4)ccc31)[C@H](c1ccc(OCCO)cc1)N1[C@H](c3ccccc3)[C@H](c3ccccc3)OC(=O)[C@H]1[C@@H]2C(=O)NC[C@H](O)c1ccccc1`, the composite z-score in assay [1] amounted to 1.44; in assay [2], 0.677; in assay [3], 0.696; in [5], 1.35; in assay [6], 1.31; in [7] it was 0.933. Moreover, the composite z-score in [8] was 1.49; in assay [9], 1.32; in assay [10] it was 1.29; in assay [11], 1.33; in assay [13] it was 0.958; in assay [14] it was 0.868. For the same compound, the composite z-score was 0.458 in assay [15]; -0.0297 in assay [16]; 0.107 in [17]; 0.802 in assay [18]; 1.06 in [19]; 1.19 in [20]. Moreover, the figures for the z-score in assay [4] and in [12] were -0.228 (inactive) and -1.88, respectively.

With `C=C(C)C1CCC(C(O)C2C=CC3C(=O)N(C)C(=O)C3N2N2CCCCC2)CC1` (stereo not given), the composite z-score in assay [1] turned out to be 0.925; in assay [2], 0.145; in assay [3], 0.67; in assay [5] it was 0.853; in assay [6] it was 1.3; in assay [7], 1.16. Moreover, the composite z-score in assay [8] was found to be 1.35; in [9], 0.986; in [10] it was 1.42; in assay [11], 1.44; in assay [13], 0.67; in [14], 0.949. Also, the composite z-score in assay [15] turned out to be 0.763; in assay [16], 0.048; in assay [17], 0.413; in [18], 0.751; in assay [19], 0.555; in [20], 1.89. The figures for the z-score in [4] and in assay [12] were 0.929 (inactive) and -0.385, respectively.

As for `COc1ccc([Si](C)(C)[C@H]2[C@H](CCO)O[C@@]3(C(=O)N(Cc4cccc(N5C(=O)COc6ccccc65)c4)c4ccccc43)[C@@H]2C)cc1`, the composite z-score is 0.957 in assay [1]; 0.0114 in [2]; 0.122 in assay [3]; -0.222 in [5]; -0.585 in [6]; -0.686 in assay [7]. Also, the composite z-score in assay [8] was 0.0253; in [9], 0.125; in assay [10] it was -0.348; in assay [11], -0.502; in assay [13], 0.0828; in [14], 0.851. Besides, the composite z-score in [15] was 0.675; in assay [16], -0.0417; in assay [17] it was -0.0146; in assay [18], 0.26; in assay [19] it was 0.474; in assay [20] it was 0.252. Moreover, the values for the z-score in assay [4] and in assay [12] were -2.17 (inactive) and -4.98, respectively.

For `O=C1N(Cc2ccccc2)Cc2ccccc2[C@@H]2OC(c3ccc(OCCCO)cc3)=N[C@]12CCS(=O)(=O)c1ccccc1`, the composite z-score was 0.596 in assay [1]; -0.0422 in assay [2]; 1.05 in assay [3]; 1.04 in assay [5]; 0.309 in [6]; 0.607 in [7]. For the same compound, the composite z-score in assay [8] is 0.291; in assay [9], -0.222; in [10], 0.772; in assay [11], 1.4; in [13], 0.347; in assay [14], 0.729. The composite z-score in [15] is 0.264; in assay [16], -0.0758; in assay [17], 0.265; in assay [18], -0.319; in assay [19] it was -0.0362; in [20] it was 1.37. The figures for the z-score in [4] and in assay [12] were 0.0631 (inactive) and -1.84, respectively.

Consider `COC(=O)[C@@]1(Cc2ccccc2N=[N+]=[N-])N=C(c2ccc(OCCCO)cc2)O[C@H]1c1ccccc1N=[N+]=[N-]`, for which the composite z-score was 1.52 in assay [1]; 0.793 in [2]; 1 in assay [3]; 0.386 in assay [5]; 0.65 in [6]; -0.098 in assay [7]. Further, the composite z-score is 0.419 in assay [8]; 0.0345 in assay [9]; 1.31 in [10]; 0.193 in assay [11]; -0.182 in assay [13]; 0.178 in assay [14]. Besides, the composite z-score in [15] is -0.62; in [16], 0.027; in assay [17], -0.064; in assay [18] it was 1.05; in assay [19] it was 0.435; in assay [20], 0.726. The z-score is 7.07 (inactive) in [4] and -3.4 in assay [12].
